Results as given in PubChem BioAssay (NCATS).
Inconclusive results are not listed. A number with no mark means an inactive call. Calls of active or inactive are those of the source. Calls come from the whole dose curve; as a rule, active = well fitted cell-killing curve with a large enough effect; inconclusive = small, poorly fitted or top-dose-only effect; inactive = flat fitted curve, though single readings scatter.

Columns and labels:
[1] = Cellular viability qHTS for adrenocortical cancer (ACC) cell line SW-13 (AID 1963989); conditions: SW-13 ACC cells viability, CellTiter-Glo, 48 h; activity (max response): active compounds read low; note: nearly all actives have a fitted effect of over 65% in size;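 for activity (max response): cells grown in serum-free medium with ITS supplement; % is set by controls: 0 for no effect and ±100 for the full control effect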
How it was run: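 Luminescent ATP read-out (CellTiter-Glo, 20 min at room temperature) measured metabolically competent SW-13 cells after 48 h compound treatment. Final concentrations spanned up to 46 uM; bortezomib served as positive control.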

[2] = Cellular viability qHTS for adrenocortical cancer (ACC) cell line NCI-H295R (AID 1963990); note: nearly all actives have a fitted effect of over 60% in size
How it was run: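 IC50 and maximal efficacy derive from four-parameter logistic modelling of titration curves, with reads scaled between DMSO-only wells (0%) and doxorubicin hydrochloride (100% inhibition). Compounds spanned up to 46 uM over 48 h.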
Potency is the fitted concentration of half-maximal effect.

Structure (SMILES)	activity (max response) [1] [%]	Potency [2]	Potency [1]
CS(=O)(=O)c1ccc([C@@H](O)[C@@H](CF)NC(=O)C(Cl)Cl)cc1	-12.7	inactive	–
C[C@@H]1C[C@H]2[C@@H]3CCC4=CC(=O)C=C[C@]4(C)[C@@]3(F)[C@@H](O)C[C@]2(C)[C@H]1C(=O)CO	1.09	inactive	–
O=C(O)c1ccc(O)c2ncccc12	-6.62	inactive	–
CC(=O)OCC(=O)[C@@]1(O)[C@H](C)C[C@H]2[C@@H]3CCC4=CC(=O)C=C[C@]4(C)[C@@]3(F)[C@@H](O)C[C@@]21C	2.72	inactive	–
C=CC(=O)N1C[C@H](Nc2ncnc3[nH]ccc23)CC[C@@H]1C	-23.7	inactive	–
c1ccc(-c2nc[nH]c2-c2ccccc2)cc1	-22.8	inactive	–
C=CCOc1cc(Cl)ccc1C(=O)NCCN(CC)CC	-0.164	inactive	–
O=C(O)Cc1ccc(CCNS(=O)(=O)c2ccc(Cl)cc2)cc1	-0.672	inactive	–
CC1(N)CCN(c2cnc(-c3cccc(Cl)c3Cl)c(N)n2)CC1	-1.73	inactive	–
C=C[C@H]1CN2CC[C@H]1C[C@H]2[C@H](O)c1ccnc2ccc(OC)cc12	-6.74	inactive	–
Nc1ccc2cc3ccc(N)cc3nc2c1	–	2.59 µM (active)	6.51 µM (active)
O=[N+]([O-])c1cccc(S(=O)(=O)NCCNS(=O)(=O)c2cccc([N+](=O)[O-])c2)c1	-5.4	inactive	–
CC(=O)[C@@]1(O)CC[C@H]2[C@@H]3CCC4=CC(=O)CC[C@]4(C)[C@H]3CC[C@@]21C	-6.65	inactive	–
CCCC(=O)O[C@]1(C(=O)COC(=O)CC)CC[C@H]2[C@@H]3CCC4=CC(=O)CC[C@]4(C)[C@H]3[C@@H](O)C[C@@]21C	8.42	inactive	–
CCc1cc2c(c(OCC(F)(F)F)c(C(=O)NC3CCN(C(=O)CO)CC3)n2C)c(=O)n1CC(=O)c1ccccc1	-16.3	inactive	–
C=CCCCCCCCCC(=O)O	9.7	inactive	–

Structure (SMILES)	activity (max response) [1] [%]	Potency [2]	Potency [1]
CC(C)C[C@@H]1[C@H](c2ccccc2)OC(=O)N1CCCN1CCCCCC1	-14.7	inactive	–
CC(C)CCOC(=O)c1ccc(N(C)C)cc1	5.28	inactive	–
CCC(=O)O[C@]1(C(=O)CO)CC[C@H]2[C@@H]3CCC4=CC(=O)CC[C@]4(C)[C@H]3CC[C@@]21C	7.43	inactive	–
COC(=O)N[C@@H](C)CNc1nccc(-c2cn(C(C)C)nc2-c2cc(Cl)cc(NS(C)(=O)=O)c2F)n1	-16	inactive	–
COc1ccc2c(c1)c(CC(=O)OC/C=C(\C)CC/C=C(\C)CCC=C(C)C)c(C)n2C(=O)c1ccc(Cl)cc1	2.52	inactive	–
CC(=O)[C@@]1(O)CC[C@H]2[C@@H]3C[C@H](C)C4=CC(=O)CC[C@]4(C)[C@H]3CC[C@@]21C	-1.82	inactive	–
C[C@]1(C(=O)N(CCCC(=O)O)Cc2cccc(Cl)c2)CCN1C(=O)c1csc2ccccc12	-17.4	inactive	–
Cc1cc(Nc2cc(N3CCN(C)CC3)nc(/C=C/c3ccccc3)n2)n[nH]1	–	10 µM (active)	25.1 µM (active)
O=C(CN1CCN(Cc2ccc3c(c2)OCO3)CC1)N1c2ccccc2Sc2ccccc21	-10.1	inactive	–
Cc1ccc(NC(=O)[C@H]2CCCN(C(=O)c3c(C)cccc3F)[C@H]2c2ccc(NC3CCCC3)cc2)cc1C(F)(F)F	-13.2	inactive	–
CN1C(=O)N[C@@H](Cc2c[nH]c3c(Cl)cccc23)C1=O	-3.59	inactive	–
Cc1cc(O)cc(C)c1Cl	6.52	inactive	–
CC(=O)O[C@]1(C(C)=O)CC[C@H]2[C@@H]3C=C(Cl)C4=CC(=O)CC[C@]4(C)[C@H]3CC[C@@]21C	-0.809	inactive	–
CC(C)C[C@H](CC(=O)O)C(=O)N[C@@H](Cc1c[nH]c2ccccc12)C(=O)N[C@@H](C)c1ccccc1	0.614	inactive	–
Cc1nnc(SCC2=C(C(=O)O)N3C(=O)[C@@H](NC(=O)Cn4cnnn4)[C@H]3SC2)s1	10	inactive	–
NCc1ccccc1Sc1ccccc1CO	-6.09	inactive	–
